Consider 8 compounds from PubChem BioAssay.

The test system of test [1] is Plasmodium falciparum Sir2 (PF13_0152, Sir2A). Description: Plasmodium falciparum Sir2A binding compounds – biochemical, small-molecule microarray, 635 nm fluorescence, primary screen (AID 1098).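 Further: score merges spot fluorescence intensity with its signal-to-noise ratio.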 The conditions noted are these: fluorescence 635 nm, higher = more signal.
Test [2] can be described thus: probe aDKK1 binding to arrayed compounds – biochemical, biotinylated probe, 635/667 nm fluorescence, primary screen (AID 1099).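 Further: score merges 667nm spot fluorescence with signal to noise across triplicate slides.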 As to conditions: small-molecule microarray, higher = more signal.
The nature of test [3]: probe aCHRDL2 binding to arrayed compounds – biochemical, biotinylated probe, 635/667 nm fluorescence, primary screen (AID 1100). The conditions noted are these: small-molecule microarray, higher = more signal.
Test [4] can be described thus: change in splice reporter luminescence, either direction, cell-based, HEK293, spliceosome inhibition project, primary screen (AID 1101).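 Further: HEK293 cells carrying a splicing-competent luciferase reporter gene; test concentration not given here.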 The conditions noted are these: HEK293 splicing luciferase reporter, 24 h, higher = more signal, called active from +8 up or from −8 down. On the technique in general: In a reporter assay the amount or activity of a reporter protein is the signal.

The target in test [5] is Fibroblast growth factor 10 (Homo sapiens) (UniProt O15520). Briefly: compounds binding fibroblast growth factor 10 – biochemical, small-molecule microarray, 635 nm fluorescence, primary screen (AID 1102). The conditions noted are these: FGF10 binding, fluorescence 635 nm, higher = more signal.
Test [6] has as its system glycogen synthase kinase-3 (GSK3A per assay name; protocol says GSK3B). Briefly: compounds binding glycogen synthase kinase-3 – biochemical, small-molecule microarray, 635 nm fluorescence, GSK3A, primary screen (AID 1103). Further: the record names both GSK3A and GSK3B. As to conditions: fluorescence 635 nm, higher = more signal.
Test [7] deals with Epidermal growth factor receptor (Homo sapiens) (UniProt P00533). Briefly: compounds binding epidermal growth factor receptor – biochemical, small-molecule microarray, 635 nm fluorescence, primary screen (AID 1104).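 Further: score merges 667 nm emission intensity with spot signal to noise over triplicate slides.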 The conditions noted are these: EGFR binding, higher = more signal.
In test [8] the target is Follistatin-related protein 3 (Homo sapiens) (UniProt O95633). Description: compounds binding follistatin-related protein 3 – biochemical, small-molecule microarray, 635 nm fluorescence, primary screen (AID 1105).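 Further: score merges emission near 667 nm and signal to noise per printed spot across three slides.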 The conditions noted are these: FSTL3 binding, higher = more signal.
Test [9] has as its target Dickkopf-related protein 1 (Homo sapiens) (UniProt O94907). Description: small molecules binding DKK1 protein – biochemical, small-molecule microarray, 635 nm fluorescence scan, primary screen (AID 1106).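 Further: score merges emission near 667 nm with signal to noise over three replicate slides.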 As to conditions: higher = more signal.
The test system of test [10] is Inhibin beta A chain (activin A). Briefly: small molecules binding activin A – biochemical, small-molecule microarray, 635 nm fluorescence scan, primary screen (AID 1107).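 Further: mouse activin A protein probed at 4.33 µg/mL on printed slides; score merges bound-protein fluorescence near 667 nm with spot signal-to-noise.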 As to conditions: INHBA, higher = more signal.
Test [11] concerns Human papillomavirus type 1a protein E7 (residues 44-93). Briefly: small molecules binding HPV E7 44-93 – biochemical, small-molecule microarray, residues 44-93, 635 nm fluorescence, primary screen (AID 1108).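 Further: E7 fragment applied at 1 µg/mL in TBST for 1 h at 4 C; score combines spot fluorescence with its signal to noise ratio.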 The conditions noted are these: fluorescence 635 nm, higher = more signal.
Test [12] can be described thus: hepatitis C replication reporter changes, two-sided – Huh7 cells, luciferase reporter, HCV replication inhibitor project, primary screen (AID 1109).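 Further: huh7 hepatoma cells harbouring a luciferase neomycin HCV replicon reporter; luciferase luminescence as measure of HCV replicon replication; test concentration not given here.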 The conditions noted are these: Huh7 HCV replicon luciferase reporter, 48 h; higher = more signal.
Test [13] concerns the target Left-right determination factor 2 (Homo sapiens) (UniProt O00292). Description: small molecules binding LEFTY2 protein – biochemical, small-molecule microarray, 635 nm fluorescence scan, primary screen (AID 1110). As to conditions: higher = more signal.
The target of test [14] is Calmodulin-1 (Homo sapiens) (UniProt P0DP23). Briefly: small molecules binding calmodulin-1 with EGTA – biochemical, small-molecule microarray, Cy5-labelled CALM1, profiling panel (AID 1111).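 Further: labelled calmodulin applied in Tris saline Tween buffer holding calcium plus EGTA and DTT.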 As to conditions: Cy5-CALM1 binding fluorescence, higher = more signal.
Test [15] shares this target. Briefly: small molecules binding Ca-loaded calmodulin-1 – biochemical, small-molecule microarray, Cy5-labelled CALM1, plus calcium, artefact control for SMM control-protein annotation, profiling panel (AID 1112).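 Further: score merges spot fluorescence with signal to noise from triplicate slides.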 The conditions noted are these: Cy5-CALM1 binding fluorescence, higher = more signal.
Test [16] can be described thus: probe aWnt5a binding to arrayed compounds – biochemical, biotinylated probe, 635/667 nm fluorescence, primary screen (AID 1113).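 Further: score merges 667 nm fluorescence intensity with signal-to-noise per printed feature.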 As to conditions: small-molecule microarray, higher = more signal.
Test [17] in a line: probe aShh binding to arrayed compounds – biochemical, biotinylated probe, 635/667 nm fluorescence, primary screen (AID 1114).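 Further: probe is biotin-labelled aShh protein from a stem cell growth factor screen; measures binding of labelled protein to compounds printed on the slide; score merges feature fluorescence at 667 nm with signal-to-noise.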 As to conditions: small-molecule microarray, higher = more signal.
Test [18] is described as follows: probe aNog binding to arrayed compounds – biochemical, biotinylated probe, 635/667 nm fluorescence, primary screen (AID 1115).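 Further: probe is biotinylated aNog protein used at 0.15 µg/mL for 1 h at 4 C; z-score combines 667 nm fluorescence of each spot with its signal to noise.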 As to conditions: small-molecule microarray, higher = more signal.
Test [19] has as its target Torsin-1A-interacting protein 1 (Homo sapiens) (UniProt Q5JTV8). Description: compound microarray binding of lysate hLAP1 – cell lysate, small-molecule microarray, COS7 lysate, 635/667 nm fluorescence, primary screen (AID 1116). As to conditions: 635 nm fluorescence, higher = more signal.
The target of test [20] is Alpha-bungarotoxin (Bungarus multicinctus) (UniProt P60615). Briefly: compounds binding labelled alpha-BTX control protein – biochemical, small-molecule microarray, Alexa647 label, 635/667 nm fluorescence, artefact control for SMM control protein annotation, profiling panel (AID 1117). The conditions noted are these: alpha-BTX-A647 binding fluorescence, higher = more signal.

Activity calls are given as the source filed them.

Dickkopf-related protein 1 (Homo sapiens), sequence (O94907 whole entry, looked up): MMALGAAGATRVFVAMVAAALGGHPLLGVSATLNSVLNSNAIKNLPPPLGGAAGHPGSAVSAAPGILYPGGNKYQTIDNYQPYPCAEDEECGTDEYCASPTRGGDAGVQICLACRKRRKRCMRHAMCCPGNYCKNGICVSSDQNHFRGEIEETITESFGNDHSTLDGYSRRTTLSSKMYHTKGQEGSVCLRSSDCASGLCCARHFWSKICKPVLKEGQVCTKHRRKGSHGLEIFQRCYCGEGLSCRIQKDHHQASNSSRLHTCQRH
Torsin-1A-interacting protein 1 (Homo sapiens), sequence (Q5JTV8 whole entry, looked up): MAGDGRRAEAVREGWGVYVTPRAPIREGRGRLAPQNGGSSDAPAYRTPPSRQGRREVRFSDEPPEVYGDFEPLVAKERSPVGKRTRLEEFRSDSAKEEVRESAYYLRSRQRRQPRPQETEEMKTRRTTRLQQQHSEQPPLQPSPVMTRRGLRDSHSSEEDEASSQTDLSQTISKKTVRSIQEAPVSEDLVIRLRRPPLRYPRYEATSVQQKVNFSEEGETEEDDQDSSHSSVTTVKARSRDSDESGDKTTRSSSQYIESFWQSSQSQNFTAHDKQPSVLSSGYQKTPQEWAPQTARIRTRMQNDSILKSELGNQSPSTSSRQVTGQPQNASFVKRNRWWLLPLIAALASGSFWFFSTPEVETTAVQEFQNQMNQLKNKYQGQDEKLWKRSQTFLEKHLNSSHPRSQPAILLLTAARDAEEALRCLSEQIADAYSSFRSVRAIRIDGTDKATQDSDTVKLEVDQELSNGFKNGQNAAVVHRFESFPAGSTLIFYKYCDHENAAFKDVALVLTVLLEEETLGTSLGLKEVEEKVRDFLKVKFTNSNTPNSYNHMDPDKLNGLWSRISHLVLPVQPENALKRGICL
Follistatin-related protein 3 (Homo sapiens), sequence (O95633 whole entry, looked up): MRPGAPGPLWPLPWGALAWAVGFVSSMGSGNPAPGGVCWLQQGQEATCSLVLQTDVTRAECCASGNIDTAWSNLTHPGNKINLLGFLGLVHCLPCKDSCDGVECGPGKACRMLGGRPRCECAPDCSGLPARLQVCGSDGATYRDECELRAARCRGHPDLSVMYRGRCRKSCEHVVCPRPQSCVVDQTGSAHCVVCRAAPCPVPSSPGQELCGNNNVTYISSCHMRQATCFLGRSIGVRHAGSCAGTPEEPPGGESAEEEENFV
Fibroblast growth factor 10 (Homo sapiens), sequence (O15520 whole entry, looked up): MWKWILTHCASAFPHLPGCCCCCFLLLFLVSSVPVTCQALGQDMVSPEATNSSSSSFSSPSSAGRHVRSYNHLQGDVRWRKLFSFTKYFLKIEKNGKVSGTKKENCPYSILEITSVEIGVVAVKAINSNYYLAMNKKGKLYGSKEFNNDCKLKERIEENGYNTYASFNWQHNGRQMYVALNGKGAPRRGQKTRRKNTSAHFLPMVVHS
Left-right determination factor 2 (Homo sapiens), sequence (O00292 whole entry, looked up): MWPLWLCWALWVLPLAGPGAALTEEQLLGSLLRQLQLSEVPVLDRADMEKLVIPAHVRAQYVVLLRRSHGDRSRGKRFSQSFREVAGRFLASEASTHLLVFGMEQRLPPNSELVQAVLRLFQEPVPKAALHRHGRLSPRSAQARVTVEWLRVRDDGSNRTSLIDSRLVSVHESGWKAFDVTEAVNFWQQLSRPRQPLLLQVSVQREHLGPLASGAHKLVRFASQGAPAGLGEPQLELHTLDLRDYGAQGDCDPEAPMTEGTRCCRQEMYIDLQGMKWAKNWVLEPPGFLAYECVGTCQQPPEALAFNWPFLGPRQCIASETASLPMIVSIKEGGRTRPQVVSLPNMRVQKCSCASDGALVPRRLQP
Alpha-bungarotoxin (Bungarus multicinctus), sequence (P60615 whole entry, looked up): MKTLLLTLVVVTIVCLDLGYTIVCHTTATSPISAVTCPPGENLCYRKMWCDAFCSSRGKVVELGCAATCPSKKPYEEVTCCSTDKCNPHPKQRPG
Epidermal growth factor receptor (Homo sapiens), sequence (P00533 whole entry, looked up): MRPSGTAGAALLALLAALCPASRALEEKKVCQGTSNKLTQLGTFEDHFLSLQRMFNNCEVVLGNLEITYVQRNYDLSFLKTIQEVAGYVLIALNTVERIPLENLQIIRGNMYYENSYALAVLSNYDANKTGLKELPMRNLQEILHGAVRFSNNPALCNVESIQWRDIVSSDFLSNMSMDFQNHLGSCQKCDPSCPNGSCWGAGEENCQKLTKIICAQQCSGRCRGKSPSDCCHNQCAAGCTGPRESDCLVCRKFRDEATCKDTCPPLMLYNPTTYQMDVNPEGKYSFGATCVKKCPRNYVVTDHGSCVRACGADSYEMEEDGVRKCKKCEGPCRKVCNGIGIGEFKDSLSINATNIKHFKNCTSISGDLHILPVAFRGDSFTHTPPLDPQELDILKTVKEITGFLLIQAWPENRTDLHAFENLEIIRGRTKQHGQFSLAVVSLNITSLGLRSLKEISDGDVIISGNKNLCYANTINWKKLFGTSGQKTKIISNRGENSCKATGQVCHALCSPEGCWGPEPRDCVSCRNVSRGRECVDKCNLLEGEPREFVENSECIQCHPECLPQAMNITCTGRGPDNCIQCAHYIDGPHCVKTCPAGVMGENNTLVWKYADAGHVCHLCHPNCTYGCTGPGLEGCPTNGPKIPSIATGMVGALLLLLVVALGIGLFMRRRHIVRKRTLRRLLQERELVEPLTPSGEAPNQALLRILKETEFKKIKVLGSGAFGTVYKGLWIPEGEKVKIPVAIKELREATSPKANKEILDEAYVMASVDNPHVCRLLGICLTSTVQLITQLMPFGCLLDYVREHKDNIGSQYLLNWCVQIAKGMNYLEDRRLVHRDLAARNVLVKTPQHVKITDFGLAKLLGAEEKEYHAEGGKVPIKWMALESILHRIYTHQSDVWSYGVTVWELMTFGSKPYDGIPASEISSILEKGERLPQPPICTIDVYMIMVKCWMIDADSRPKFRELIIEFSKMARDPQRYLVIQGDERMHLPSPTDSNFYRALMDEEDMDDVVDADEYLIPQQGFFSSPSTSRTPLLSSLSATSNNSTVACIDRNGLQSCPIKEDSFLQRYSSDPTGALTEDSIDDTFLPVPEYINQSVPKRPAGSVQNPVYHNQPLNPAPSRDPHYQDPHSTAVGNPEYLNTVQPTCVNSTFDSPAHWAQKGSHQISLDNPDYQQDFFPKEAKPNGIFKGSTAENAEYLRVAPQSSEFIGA

Regarding `O=C1NC(=O)C2C1C=CC(C(O)c1cc(C(F)(F)F)cc(C(F)(F)F)c1)N2Nc1ccccn1` (stereo not given), the composite z-score in test [1] is 1.57; in test [2], -0.0616; in [3] it was -0.387; in test [5] it was 0.163; in test [6], -0.164; in test [7], 0.22. The composite z-score in test [8] was 0.431; in test [9] it was 0.0665; in test [10], 1.33; in [11], -0.2; in test [13], 0.274; in test [14], -0.0336. Moreover, the composite z-score in test [15] is -0.531; in test [16], -0.0165; in test [17], -0.214; in test [18] it was 0.566; in [19], 1.88; in test [20], 0.143. Moreover, the values for the z-score in test [4] and in test [12] were 1.35 (inactive) and -0.345, respectively.

On to `CC1(C)[C@@H]2CC(C(O)C3C=CC4C(=O)N(c5ccccc5)C(=O)C4N3Nc3ccc([N+](=O)[O-])cc3)=C[C@H]1C2` (stereo not given in full), for which the composite z-score in [1] was found to be 0.966; in [2] it was 0.217; in [3] it was 0.648; in [5], 1.11; in test [6] it was 1.34; in test [7], 0.604. Besides, the composite z-score is 1.38 in [8]; -0.104 in [9]; 0.482 in test [10]; 1.4 in test [11]; 0.492 in test [13]; 1.69 in [14]. Also, the composite z-score was 0.691 in test [15]; 0.0718 in test [16]; 0.0326 in test [17]; 0.902 in test [18]; 0.561 in [19]; 1.67 in test [20]. Also, the figures for the z-score in test [4] and in [12] were -0.547 (inactive) and -1.56, respectively.

Consider `CC(CO)N1C(=O)[C@@H]2C3C(=O)OCCC/C=C\[C@H]3OC23C=CCN(C(C)(C)C)C(=O)[C@@H]13` (stereo not given in full), for which the composite z-score in [1] is 0.205; in test [2], -0.349; in [3] it was -0.522; in test [5] it was 0.259; in test [6], -0.0474; in test [7], -0.325. For the same compound, the composite z-score is 0.0856 in test [8]; 0.113 in [9]; 0.0635 in test [10]; -0.898 in [11]; -0.0466 in test [13]; -0.565 in test [14]. The composite z-score in test [15] is -0.769; in [16], -0.192; in test [17] it was 0.108; in test [18], -0.147; in [19] it was 0.859; in test [20], 0.149. The z-score is 0.742 (inactive) in [4] and 0.367 in test [12].

Turning to `O=C1c2ccccc2[C@](Cc2ccccc2I)(C(=O)NCCN2CCOCC2)[C@H](c2ccc(CO)cc2)N1Cc1ccccc1Cl`, the composite z-score in [1] came to 1.42; in [2], 0.964; in test [3] it was 0.732; in test [5] it was 1.15; in test [6], 1.28; in test [7], 0.629. Besides, the composite z-score in test [8] was 1.25; in test [9], 0.419; in test [10] it was 0.605; in test [11], -0.612; in test [13], 0.945; in test [14] it was 1.51. Also, the composite z-score in test [15] is 0.0568; in test [16] it was 0.0215; in [17], -0.0011; in [18], -0.474; in [19], 0.896; in test [20], 1.47. For the same compound, the z-score in [4] is -0.0587 (inactive); in test [12], -2.64.

Regarding `O[C@@H](Cc1ccccc1)[C@H]1C2C=CCCC=C2CN1Cc1cccc(Cl)c1` (stereo not given in full), the composite z-score in test [1] was 0.77; in [2], -0.0422; in test [3] it was -0.284; in [5] it was 0.9; in [6], 1.08; in test [7], 0.231. In addition, the composite z-score in test [8] was found to be 1.24; in test [9] it was 0.496; in [10] it was 0.296; in [11], 1.1; in test [13] it was 0.702; in test [14], 0.0101. The composite z-score in test [15] is -0.2; in [16], -0.0721; in test [17], -0.138; in test [18], 0.277; in test [19] it was 0.761; in test [20], 1.36. The figures for the z-score in [4] and in test [12] were -0.381 (inactive) and -1.42, respectively.

For the compound `[N-]=[N+]=NCc1ccccc1C[C@]1(C(=O)N2CCCCC2)N=C(c2ccc(OCCCO)cc2)O[C@H]1c1ccccc1N=[N+]=[N-]`, the composite z-score in [1] was 0.711; in test [2], 1.1; in test [3] it was 1.19; in test [5], 0.55; in [6], 0.998; in test [7], 0.26. Moreover, the composite z-score is 0.308 in [8]; -0.5 in test [9]; 1.36 in test [10]; 1.41 in test [11]; 0.0928 in test [13]; 1.43 in test [14]. For the same compound, the composite z-score was 0.587 in [15]; 0.171 in test [16]; 0.417 in test [17]; 1.03 in [18]; 1.85 in test [19]; 1.45 in test [20]. Also, the z-score in test [4] was -1.01 (inactive); in test [12], -2.92.

Consider `COCCOC(=O)N1C(=O)[C@@]2(c3ccccc31)[C@H](C(=O)N1CCc3cc(OC)c(OC)cc3C1)[C@H]1C(=O)O[C@H](c3ccccc3)[C@H](c3ccccc3)N1[C@@H]2c1ccc(OCCO)cc1`, for which the composite z-score in test [1] amounted to 1.33; in test [2] it was 0.232; in [3], 0.395; in test [5] it was 1.15; in test [6], 1.01; in [7] it was 0.565. For the same compound, the composite z-score in [8] was found to be 0.473; in [9], 0.235; in [10], 0.0475; in test [11], 1.02; in test [13], 0.295; in test [14], 1.28. The composite z-score was 0.366 in [15]; -0.147 in test [16]; -0.0863 in test [17]; 0.495 in test [18]; 1.05 in test [19]; 0.663 in test [20]. Besides, the figures for the z-score in [4] and in test [12] were -1.27 (inactive) and -1.39, respectively.

In the case of `C=C(COC)/C(=C/C[C@H](OC(C)=O)c1ccc(CO)o1)c1cc(C(=O)OC)ccc1OC`, the composite z-score in test [1] was 1.12; in [2], 0.667; in [3], -0.201; in [5] it was 0.483; in [6], -0.0434; in test [7], -0.173. The composite z-score in test [8] is -0.0145; in test [9] it was -0.164; in test [10] it was 1.32; in test [11], 0.487; in test [13], -0.151; in test [14], -0.0624. In addition, the composite z-score is 0.204 in test [15]; -0.0107 in test [16]; -0.105 in test [17]; -0.0489 in [18]; 0.0742 in [19]; -0.136 in test [20]. The results for the z-score in test [4] and in test [12] were -0.0994 (inactive) and -0.246, respectively.
